Assay results published in the supplement of paper PMC6897291.

Columns and labels:
[1] = tested on: U-2932; assay: growth inhibition by drug alone (1 - RLU/untreated control) (fraction); higher = stronger inhibition; details: 177Lu-lilotomab satetraxetan 0 ug/ml
Procedure, shortened: (§1)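 With or without 18 h pretreatment by a radiolabelled anti-CD37 antibody conjugate (~600 MBq/mg; 0.5 µg/ml RIVA, 1 µg/ml U-2932), RIVA and U-2932 cells were washed and plated at 3,000 cells/well. Pre-printed compound doses were 10/100 nM for RIVA and 10/1,000 nM for U-2932. Growth inhibition uses RealTime-Glo RLU relative to the untreated no-drug wells. The calculation is 1 − RLU/mean of 48 such wells per plate, with reads daily from day 3 after 1 h at 37°C.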

[2] = tested on: RIVA; assay: as above; details: 177Lu-lilotomab satetraxetan 0 ug/ml
Procedure, shortened: as §1

[3] = tested on: U-2932; assay: growth inhibition by drug plus 177Lu-lilotomab satetraxetan (1 - RLU/untreated control) (fraction); higher = stronger inhibition; details: 177Lu-lilotomab satetraxetan 1 ug/ml
Procedure, shortened: as §1

[4] = tested on: RIVA; assay: as above; details: 177Lu-lilotomab satetraxetan 0.5 ug/ml
Procedure, shortened: as §1

Structure (SMILES) | growth inhibition by drug alone ([1]; 10 nM, time (day): 3) | growth inhibition by drug alone ([1]; 10 nM, time (day): 4) | growth inhibition by drug alone ([1]; 10 nM, time (day): 5) | growth inhibition by drug alone ([1]; 10 nM, time (day): 6) | growth inhibition by drug alone ([1]; 1000 nM, time (day): 3) | growth inhibition by drug alone ([1]; 1000 nM, time (day): 4) | growth inhibition by drug alone ([1]; 1000 nM, time (day): 5) | growth inhibition by drug alone ([1]; 1000 nM, time (day): 6) | growth inhibition by drug alone ([2]; 10 nM, time (day): 3) | growth inhibition by drug alone ([2]; 10 nM, time (day): 4) | growth inhibition by drug alone ([2]; 10 nM, time (day): 5) | growth inhibition by drug alone ([2]; 10 nM, time (day): 6) | growth inhibition by drug alone ([2]; 100 nM, time (day): 3) | growth inhibition by drug alone ([2]; 100 nM, time (day): 4) | growth inhibition by drug alone ([2]; 100 nM, time (day): 5) | growth inhibition by drug alone ([2]; 100 nM, time (day): 6) | growth inhibition by drug plus 177Lu-lilotomab satetraxetan ([3]; 10 nM, time (day): 3) | growth inhibition by drug plus 177Lu-lilotomab satetraxetan ([3]; 10 nM, time (day): 4) | growth inhibition by drug plus 177Lu-lilotomab satetraxetan ([3]; 10 nM, time (day): 5) | growth inhibition by drug plus 177Lu-lilotomab satetraxetan ([3]; 10 nM, time (day): 6) | growth inhibition by drug plus 177Lu-lilotomab satetraxetan ([3]; 1000 nM, time (day): 3) | growth inhibition by drug plus 177Lu-lilotomab satetraxetan ([3]; 1000 nM, time (day): 4) | growth inhibition by drug plus 177Lu-lilotomab satetraxetan ([3]; 1000 nM, time (day): 5) | growth inhibition by drug plus 177Lu-lilotomab satetraxetan ([3]; 1000 nM, time (day): 6) | growth inhibition by drug plus 177Lu-lilotomab satetraxetan ([4]; 10 nM, time (day): 3) | growth inhibition by drug plus 177Lu-lilotomab satetraxetan ([4]; 10 nM, time (day): 4) | growth inhibition by drug plus 177Lu-lilotomab satetraxetan ([4]; 10 nM, time (day): 5) | growth inhibition by drug plus 177Lu-lilotomab satetraxetan ([4]; 10 nM, time (day): 6) | growth inhibition by drug plus 177Lu-lilotomab satetraxetan ([4]; 100 nM, time (day): 3) | growth inhibition by drug plus 177Lu-lilotomab satetraxetan ([4]; 100 nM, time (day): 4) | growth inhibition by drug plus 177Lu-lilotomab satetraxetan ([4]; 100 nM, time (day): 5) | growth inhibition by drug plus 177Lu-lilotomab satetraxetan ([4]; 100 nM, time (day): 6)
CC[C@]1(O)C[C@H]2CN(CCc3c([nH]c4ccccc34)[C@@](C(=O)OC)(c3cc4c(cc3OC)N(C=O)[C@H]3[C@@](O)(C(=O)OC)[C@H](OC(C)=O)[C@]5(CC)C=CCN6CC[C@]43[C@@H]65)C2)C1 [Vincristine] | 0.944 | 0.954 | 0.97 | 0.978 | 0.964 | 0.972 | 0.979 | 0.984 | 0.941 | 0.955 | 0.965 | 0.971 | 0.938 | 0.955 | 0.962 | 0.967 | 0.958 | 0.97 | 0.978 | 0.982 | 0.972 | 0.978 | 0.983 | 0.988 | 0.964 | 0.976 | 0.983 | 0.985 | 0.956 | 0.967 | 0.973 | 0.979
Cc1cccc(-c2[nH]c(C(C)(C)C)nc2-c2ccc3nccnc3c2)n1 | 0.121 | 0.0591 | -0.0391 | -0.0718 | 0.0282 | 0.0616 | 0.0184 | -0.0529 | -0.0404 | -0.00935 | -0.0953 | -0.422 | -0.418 | -0.28 | -0.32 | -0.559 | 0.0382 | 0.108 | 0.172 | 0.201 | 0.0486 | 0.0781 | 0.126 | 0.19 | 0.595 | 0.633 | 0.644 | 0.65 | 0.316 | 0.428 | 0.434 | 0.447
O=C(Nc1ncc([N+](=O)[O-])s1)c1ccc([N+](=O)[O-])c(Cl)c1 | 0.119 | 0.0794 | 0.00802 | 0.0242 | 0.153 | 0.14 | 0.0538 | 0.129 | 0.137 | 0.114 | 0.0837 | 0.0697 | -0.0662 | -0.0483 | -0.0824 | -0.14 | 0.064 | 0.0915 | 0.164 | 0.259 | 0.142 | 0.136 | 0.179 | 0.3 | 0.666 | 0.663 | 0.69 | 0.688 | 0.605 | 0.655 | 0.669 | 0.679
CC[C@@H]1C(=O)N(C)c2cnc(Nc3ccc(C(=O)N[C@H]4CC[C@H](N5CCN(CC6CC6)CC5)CC4)cc3OC)nc2N1C(C)C [BI6727 (Volasertib)] | 0.335 | 0.327 | 0.308 | 0.37 | 0.962 | 0.975 | 0.98 | 0.982 | 0.23 | 0.19 | 0.153 | 0.0282 | 0.943 | 0.962 | 0.969 | 0.971 | 0.255 | 0.307 | 0.34 | 0.465 | 0.917 | 0.946 | 0.965 | 0.977 | 0.631 | 0.702 | 0.726 | 0.726 | 0.939 | 0.964 | 0.975 | 0.981
Cc1ccnc(NS(=O)(=O)c2ccc(NC(=O)Nc3ccc(S(=O)(=O)Nc4nccc(C)n4)cc3)cc2)n1 | 0.175 | 0.112 | -0.00245 | -0.0763 | 0.114 | 0.089 | -0.0667 | -0.0262 | 0.0129 | 0.0204 | -0.0366 | -0.304 | -0.284 | -0.137 | -0.166 | -0.281 | 0.0395 | 0.0885 | 0.162 | 0.182 | 0.099 | 0.13 | 0.195 | 0.303 | 0.581 | 0.617 | 0.633 | 0.636 | 0.492 | 0.533 | 0.541 | 0.545
Cc1nn(-c2ccccc2)c(C)c1C=NN1CCN(Cc2ccccc2)CC1 | 0.0133 | 0.025 | 0.0751 | 0.189 | -0.168 | -0.0669 | -0.0956 | -0.16 | -0.144 | -0.164 | -0.201 | -0.467 | -0.163 | -0.151 | -0.201 | -0.307 | -0.0548 | -0.0219 | 0.00875 | 0.104 | -0.251 | -0.05 | -0.0247 | -0.0474 | 0.275 | 0.414 | 0.437 | 0.459 | 0.295 | 0.4 | 0.397 | 0.389
CS(=O)(=O)c1ccc(C(=O)Nc2ccc(Cl)c(-c3ccccn3)c2)c(Cl)c1 [Vismodegib (GDC-0449)] | 0.11 | 0.072 | -0.091 | -0.101 | 0.0775 | 0.075 | 0.0248 | 0.00134 | 0.089 | 0.121 | 0.101 | -0.0572 | -0.253 | -0.16 | -0.186 | -0.299 | 0.055 | 0.116 | 0.202 | 0.219 | 0.117 | 0.138 | 0.194 | 0.297 | 0.631 | 0.647 | 0.682 | 0.672 | 0.538 | 0.568 | 0.591 | 0.608
